This excerpt belongs to a sample that is enriched for the strongest signals.
Legend:
Assay in all cases: glycan array binding signal (z-score within array); higher = stronger binding
Conditions in all cases: glycan notation: IUPAC condensed, linker removed
[1] = molecular target: Fuc(a1-2)Gal(b1-3)GalNAc
In short: (§1)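 The Consortium for Functional Glycomics database supplied 3228 glycan arrays, of which those lacking an available protein sequence were dropped. The binding signal, a within-array Z-score, was averaged across arrays of the same protein sequence and across linkers. Negative scores can be read as non-binding.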

[2] = molecular target: Fuc(a1-2)Gal(b1-3)GalNAc(b1-4)[Neu5Ac(a2-3)]Gal(b1-4)Glc
In short: as §1

[3] = molecular target: Fuc(a1-2)Gal(b1-3)GlcNAc(b1-3)[Neu5Ac(a2-6)Gal(b1-4)GlcNAc(b1-6)]Gal(b1-4)Glc
In short: as §1

[4] = molecular target: Fuc(a1-2)Gal(b1-3)GlcNAc6S
In short: as §1

[5] = molecular target: Fuc(a1-2)Gal(b1-3)[Fuc(a1-4)]GlcNAc
In short: as §1

[6] = molecular target: Fuc(a1-2)Gal(b1-3)[Fuc(a1-4)]GlcNAc(b1-2)Man(a1-3)[Fuc(a1-2)Gal(b1-3)[Fuc(a1-4)]GlcNAc(b1-2)Man(a1-3)]Man(b1-4)GlcNAc(b1-4)GlcNAc
In short: as §1

[7] = molecular target: Fuc(a1-2)Gal(b1-4)Glc
In short: as §1

[8] = molecular target: Fuc(a1-2)Gal(b1-4)Glc6S
In short: as §1

[9] = molecular target: Fuc(a1-2)Gal(b1-4)GlcNAc(b1-2)Man
In short: as §1

[10] = molecular target: Fuc(a1-2)Gal(b1-4)[Fuc(a1-3)]GlcNAc
In short: as §1

[11] = molecular target: Fuc(a1-2)[Gal(a1-3)]Gal(b1-4)[Fuc(a1-3)]Glc
In short: as §1

[12] = molecular target: Fuc(a1-2)[Gal(a1-3)]Gal(b1-4)[Fuc(a1-3)]GlcNAc
In short: as §1

[13] = molecular target: Fuc(a1-2)[GalNAc(a1-3)]Gal(b1-3)GlcNAc
In short: as §1

[14] = molecular target: Fuc(a1-2)[GalNAc(a1-3)]Gal(b1-3)GlcNAc(b1-2)Man(a1-3)[Fuc(a1-2)[GalNAc(a1-3)]Gal(b1-3)GlcNAc(b1-2)Man(a1-6)]Man(b1-4)GlcNAc(b1-4)GlcNAc
In short: as §1

[15] = molecular target: Fuc(a1-3)[Gal(b1-4)]GlcNAc(b1-3)GalNAc
In short: as §1

[16] = molecular target: Fuc(a1-3)[Gal3S(b1-4)]GlcNAc
In short: as §1

[17] = molecular target: Fuc(a1-3)[GalNAc(b1-4)]GlcNAc
In short: as §1

[18] = molecular target: Gal(a1-4)Gal(b1-3)GlcNAc(b1-2)Man(a1-3)[Gal(a1-4)Gal(b1-3)GlcNAc(b1-2)Man(a1-6)]Man(b1-4)GlcNAc(b1-4)GlcNAc
In short: as §1

[19] = molecular target: Gal(a1-4)GlcNAc
In short: as §1

[20] = molecular target: Gal(b1-3)Gal
In short: as §1

[21] = molecular target: Gal(b1-3)GalNAc
In short: as §1

[22] = molecular target: Gal(b1-3)GlcNAc(b1-2)Man(a1-3)[GlcNAc(b1-4)][Gal(b1-3)GlcNAc(b1-2)Man(a1-6)]Man(b1-4)GlcNAc(b1-4)GlcNAc
In short: as §1

[23] = molecular target: Gal(b1-3)GlcNAc(b1-3)Gal(b1-4)GlcNAc(b1-3)Gal(b1-4)GlcNAc(b1-2)[Gal(b1-3)GlcNAc(b1-3)Gal(b1-4)GlcNAc(b1-3)Gal(b1-4)GlcNAc(b1-6)]Man(a1-6)[Gal(b1-3)GlcNAc(b1-3)Gal(b1-4)GlcNAc(b1-3)Gal(b1-4)GlcNAc(b1-2)Man(a1-3)]Man(b1-4)GlcNAc(b1-4)[Fuc(a1-6)]GlcNAc
In short: as §1

[24] = molecular target: Gal(b1-3)GlcNAc(b1-3)GalNAc
In short: as §1

[25] = molecular target: Gal(b1-3)[Neu5Ac(a2-6)]GalNAc
In short: as §1

[26] = molecular target: Gal(b1-4)Gal
In short: as §1

[27] = molecular target: Gal(b1-4)GlcNAc(b1-2)Man(a1-3)[Gal(b1-4)GlcNAc(b1-2)Man(a1-6)]Man(b1-4)GlcNAc(b1-4)[Fuc(a1-6)]GlcNAc
In short: as §1

[28] = molecular target: Gal(b1-4)GlcNAc(b1-2)Man(a1-3)[Man(a1-6)]Man(b1-4)GlcNAc(b1-4)GlcNAc
In short: as §1

B1: SHCBP1-GST (Homo sapiens), Q8NEM2 (protein)
chain: MADGSLTGGGLEAAAMAPERMGWAVEQELASLEKGLFQDEDSCSDCSYRDKPGSSLQSFMPEGKTFFPEIFQTNQLLFYERFRAYQDYILADCKASEVQEFTAEFLEKVLEPSGWRAVWHTNVFKVLVEITDVDFAALKAVVRLAEPYLCDSQVSTFTMECMKELLDLKEHRLPLQELWVVFDDSGVFDQTALAIEHVRFFYQNIWRSWDEEEEDEYDYFVRCVEPRLRLHYDILEDRVPSGLIVDYHNLLSQCEESYRKFLNLRSSLSNCNSDSEQENISMVEGLKLYSEMEQLKQKLKLIENPLLRYVFGYQKNSNIQAKGVRSSGQKITHVVSSTMMAGLLRSLLTDRLCQEPGEEEREIQFHSDPLSAINACFEGDTVIVCPGHYVVHGTFSIADSIELEGYGLPDDIVIEKRGKGDTFVDCTGADIKISGIKFVQHDAVEGILIVHRGKTTLENCVLQCETTGVTVRTSAEFLMKNSDLYGAKGAGIEIYPGSQCTLSDNGIHHCKEGILIKDFLDEHYDIPKISMVNNIIHNNEGYGVVLVKPTIFSDLQENAEDGTEENKALKIQTSGEPDVAERVDLEELIECATGKMELCARTDPSEQVEGNCEIVNELIAASTQKGQIKKKRLSELGITQADDNLMSQEMFVGIVGNQFKWNGKGSFGTFLF
- glycan array binding signal (z-score) [1]: -0.317
- glycan array binding signal (z-score) [2]: -0.821
- glycan array binding signal (z-score) [3]: -0.751
- glycan array binding signal (z-score) [4]: -0.806
- glycan array binding signal (z-score) [5]: 0.085
- glycan array binding signal (z-score) [6]: 0.999
- glycan array binding signal (z-score) [7]: -0.192
- glycan array binding signal (z-score) [8]: -0.251
- glycan array binding signal (z-score) [9]: -0.583
- glycan array binding signal (z-score) [10]: -0.113
- glycan array binding signal (z-score) [11]: -0.299
- glycan array binding signal (z-score) [12]: 0.298
- glycan array binding signal (z-score) [13]: -0.199
- glycan array binding signal (z-score) [14]: -0.355
- glycan array binding signal (z-score) [15]: 2.35
- glycan array binding signal (z-score) [16]: -0.161
- glycan array binding signal (z-score) [17]: 0.35
- glycan array binding signal (z-score) [18]: 4.1
- glycan array binding signal (z-score) [19]: -0.477
- glycan array binding signal (z-score) [20]: 0.702
- glycan array binding signal (z-score) [21]: -0.251
- glycan array binding signal (z-score) [22]: 2.98
- glycan array binding signal (z-score) [23]: 3.45
- glycan array binding signal (z-score) [24]: 0.539
- glycan array binding signal (z-score) [25]: -1.01
- glycan array binding signal (z-score) [26]: -0.879
- glycan array binding signal (z-score) [27]: 0.409
- glycan array binding signal (z-score) [28]: 0.6
